The antibiotic and cytotoxicity screens of Wong et al. (2023)
The whole screen tested about 39,000 compounds, of which about 3,300 (8.5%) were called active. Shown is part of a subset that was picked to be rich in actives.

Tested on: HepG2
Test: cytotoxicity call (relative viability < 0.9)
Conditions: 10 µM

Compound	cytotoxicity call
CNC[C@H]1OCCCC[C@H](C)Oc2ccc(NC(=O)c3ccncc3)cc2C(=O)N([C@H](C)CO)C[C@@H]1C	inactive
C[C@@H]1CN([C@@H](C)CO)C(=O)c2cc(NC(=O)Cc3cn(C)c4ccccc34)ccc2O[C@@H]1CN(C)S(C)(=O)=O	inactive
C[C@H]1CN([C@@H](C)CO)C(=O)Cc2cc(NC(=O)C3CCCCC3)ccc2O[C@H]1CN(C)C(=O)Nc1cccc2ccccc12	inactive
C[C@@H]1CN([C@H](C)CO)C(=O)c2cccc(NC(=O)C3CCOCC3)c2O[C@@H]1CN(C)Cc1ccncc1	inactive
C[C@H](CO)N1C[C@H](C)[C@@H](CN(C)C(=O)Nc2cccc(Cl)c2Cl)OCc2ccccc2-c2ccccc2C1=O	inactive
COc1ccc(NC(=O)Nc2cccc3c2O[C@@H](CN(C)C(=O)Nc2ccc(C(F)(F)F)cc2)[C@@H](C)CN([C@@H](C)CO)C3=O)cc1	inactive
C[C@H]1CN([C@@H](C)CO)C(=O)Cc2cc(NC(=O)c3ccncc3)ccc2O[C@H]1CN(C)Cc1ccc(Oc2ccccc2)cc1	inactive
CCOC(=O)N1CCN(C(=O)CN(C)S(=O)(=O)c2ccc3c(c2)c(=O)n(C)c(=O)n3C)CC1	inactive
Cc1noc(C)c1S(=O)(=O)Nc1ccc2c(c1)CC(=O)N([C@H](C)CO)C[C@H](C)[C@@H](CN(C)Cc1ccccc1)O2	inactive
Cc1ccc(S(=O)(=O)Nc2ccc3c(c2)C(=O)N([C@@H](C)CO)C[C@H](C)[C@@H](CN(C)C(=O)Nc2ccc(F)cc2)OCCCC[C@H](C)O3)cc1	inactive
CO[C@@H]1CN(C)C(=O)c2cc(NC(=O)NC3CCCCC3)ccc2OC[C@H](C)N(CCc2ccccc2)C[C@H]1C	active
CC(=O)N[C@H]1[C@H](O/N=[N+](\[O-])N2CCCC2)O[C@H](CO)[C@@H](O)[C@@H]1O	inactive
C=C/C=C/[C@@H]1C(=C)CN2[C@H]1[C@H](Cc1ccccc1)OC(=O)[C@@H]2Cc1ccc(-n2cc(COc3ccccc3/C=C(C)/C=C/C(=O)NO)nn2)cc1	inactive
O=C(N[C@@H](c1ccccc1)c1ccc2ccccc2n1)C1CCN(CCOc2ccc(Cl)cc2Cl)CC1	inactive
C[C@@H]1CN([C@H](C)CO)C(=O)c2cc(NC(=O)CCCCCC(=O)Nc3ccccc3N)ccc2O[C@H]1CN(C)C(=O)Nc1ccc(C(F)(F)F)cc1	inactive
C=CCn1c(O)c(C#N)c(C)cc1=O	inactive
CC1CCC2C(C)C(O)OC3OC4(C)CCC1C32OO4 (stereo unspecified)	active
Cn1sc(=O)n(Cc2ccccc2)c1=O	inactive
C[C@@H]1CN([C@@H](C)CO)C(=O)c2cc(NC(=O)NC3CCCCC3)ccc2O[C@H]1CN(C)Cc1ccc(-c2ccccc2)cc1	inactive
CC(C)N1C[C@H](C)[C@@H](CN(C)Cc2ccccc2Cl)Oc2c(NC(=O)c3ccncc3)cccc2C1=O	inactive
C[C@H]1CN([C@@H](C)CO)C(=O)c2cccc(NC(=O)C3CCCCC3)c2O[C@H]1CN(C)Cc1ccc(Cl)c(Cl)c1	inactive
C[C@H]1CN([C@@H](C)CO)C(=O)c2cc(NC(=O)Nc3cccc4ccccc34)ccc2O[C@@H]1CN(C)Cc1ccc(-c2ccccc2)cc1	active
C[C@H]1CN([C@@H](C)CO)C(=O)Cc2cc(NC(=O)Nc3ccc(C(F)(F)F)cc3)ccc2O[C@@H]1CN(C)C(=O)NC1CCCCC1	inactive

Compound	cytotoxicity call
CS(=O)(=O)N1CCOC[C@@]2(C1)CN(S(=O)(=O)C1CC1)CCO2	inactive
COC(=O)Nc1nc2ccc(S(=O)c3ccccc3)cc2[nH]1 (stereo unspecified)	active
C[C@H](CO)N1C[C@H](C)[C@@H](CN(C)C(=O)CN2CCOCC2)Oc2ncc(C3=CCCCC3)cc2C1=O	inactive
NCCn1nc([C@H]2CCN(C(=O)c3csc4c3CCCC4)C2)c2nccnc21	inactive
C[C@@H]1CN([C@H](C)CO)C(=O)c2cc(NC(=O)Nc3cccc4ccccc34)ccc2O[C@H]1CN(C)Cc1ccc(C(=O)Nc2ccccc2N)cc1	inactive
CCS(=O)(=O)N1CCc2ccc(N)cc2C1	inactive
CC(=O)N(O)CCCCNC(=O)CCC(=O)N(O)CCCCCNC(=O)CCC(=O)N(O)CCCCCN	inactive
O=C1O[C@H](c2ccccc2)[C@H](c2ccccc2)N2[C@H]1[C@@H](C(=O)O)[C@]1(C(=O)Nc3ccc(C#CC4(O)CCCCCC4)cc31)[C@H]2c1ccccc1OCCO	inactive
C[C@H](CO)N1C[C@H](C)[C@H](CN(C)C(=O)Nc2ccc(F)cc2)Oc2c(NS(=O)(=O)c3cn(C)cn3)cccc2C1=O	inactive
C[C@@H]1CN([C@H](C)CO)C(=O)c2cccc(NC(=O)c3cnccn3)c2O[C@@H]1CN(C)S(=O)(=O)c1cccs1	inactive
CC(C)NC(=O)Nc1ccc2c(c1)CC(=O)N([C@H](C)CO)C[C@H](C)[C@@H](CN(C)S(=O)(=O)c1ccccc1)O2	inactive
C[C@@H]1CN([C@H](C)CO)C(=O)c2cc(NS(=O)(=O)c3cn(C)cn3)ccc2O[C@H]1CN(C)Cc1ccc(C(=O)O)cc1	inactive
CC(C)(C)c1cc(NC(=O)Nc2ccc(-c3cn4c(n3)sc3cc(OCCN5CCOCC5)ccc34)cc2)no1	active
O=C(C1CC1)N1CCCN(C(=O)C2CC2)CC1	inactive
Cc1noc(C)c1NC(=O)N[C@@H]1C=C[C@@H](CC(=O)N2CCN(C)CC2)O[C@H]1CO	inactive
Cc1noc(C)c1S(=O)(=O)Nc1cccc2c1O[C@@H](CN(C)C(=O)Nc1ccccc1)[C@@H](C)CN([C@@H](C)CO)C2=O	inactive
Nc1ccc(-c2ccco2)cc1	inactive
C[C@H](CO)N1C[C@H](C)[C@H](CN(C)S(=O)(=O)c2ccc(Cl)cc2)OCCCC[C@H](C)Oc2ccc(NC(=O)c3ccccc3)cc2C1=O	inactive
COc1ccc(NC(=O)N(C)C[C@H]2OCCCC[C@@H](C)Oc3ccc(NS(=O)(=O)c4c(C)noc4C)cc3C(=O)N([C@@H](C)CO)C[C@H]2C)cc1	inactive
Cc1noc(C)c1NC(=O)N(C)C[C@@H]1Oc2ccc(NC(=O)Cn3cnnn3)cc2CC(=O)N([C@H](C)CO)C[C@@H]1C	inactive
COc1ccccc1CNC(=O)C[C@@H]1CC[C@H]2[C@@H](COC[C@@H](O)CN2C(=O)Nc2ccc(F)cc2)O1	inactive
CCCN(C)C[C@@H]1OCCCC[C@@H](C)Oc2ccc(NS(=O)(=O)c3cn(C)cn3)cc2C(=O)N([C@H](C)CO)C[C@@H]1C	inactive
C[C@@H]1CN([C@@H](C)CO)C(=O)c2cccc(NS(=O)(=O)c3ccc(F)cc3)c2O[C@@H]1CN(C)Cc1ccc(Oc2ccccc2)cc1	active
